This is an account of results in PubChem BioAssay AID651793 (National Center for Advancing Translational Sciences (NCATS), 2012).

Results filed as inconclusive are left out. A number with no mark means an inactive call. Active and inactive are the calls of the source. Calls come from the whole dose curve; as a rule, active = well fitted inhibition curve with a large enough effect; inconclusive = small, poorly fitted or top-dose-only effect; inactive = flat fitted curve, though single readings scatter.

The test in a line: InCell qHTS Assay for Inhibitors of the mTORC1 Signaling Pathway in WT MEF Cells: Hit Validation. To be noted: WT MEF phospho-rpS6 immunofluorescence, Acumen, 24 h; series mostly up to 38.3 µM; activity change, negative = inhibition: at the top concentration. From the text: The mammalian target of rapamycin (mTOR) is an intracellular serine/threonine kinase Aberrant regulation of mTOR signaling plays a causative role in a number of human diseases, including cancer, benign tumors such as lymphangioleiomyomatosis (LAM) and Tuberous Sclerosis Complex (TSC), and metabolic diseases such as diabetes and obesity. This project aims to identify inhibitors of ribosomal protein S6 (rpS6) phosphorylation. The phosphorylation of rpS6 is a key event downstream of mTOR activation. The assay uses a phospho-specific antibody of phospho-rpS6 to detect inhibitors of mTOR activation. Mutations in the Tsc1 and Tsc2 genes are the underlying genetic lesions responsible for TSC, causing constitutive activation of the mTORC1 pathway and leading to profound effects on cell metabolism. Aberrant metabolism in cancer has recently received significant attention as a target to develop therapeutic agents in the treatment of cancer.1 As Tsc2-/- cells have lost the ability to respond to energy and growth factor deprivation, these cells are unable to properly down regulate cellular biosynthetic processes in response to metabolic stress, and are thus extremely sensitive to glucose deprivation-induced death.2 A central goal of this project is to explore the unique cell survival and metabolic properties of cells with Tsc1 or Tsc2 by screening for compounds that selectively target the Tsc2-/- MEFs by screening both Tsc2-/- and WT MEF cell lines. We hope to better understand these aspects of TSC physiology in order to exploit them for therapeutic benefit. NIH Molecular Libraries Probe Production Centers Network [MLPCN] NIH Chemical Genomics Center [NCGC] MLPCN Grant: NS059428 Assay Submitter (PI): Blenis, John; Harvard University
For quantitative high throughput analysis of mTORC1 signaling, we developed a cell-based assay for immuno-fluorescence based detection of rpS6 phosphorylation on the Acumen Explorer that will be used a platform for the primary small molecule screen. Mouse embryonic fibroblasts (MEFs) are cultured in 1536-well plates using DMEM + 10% FBS. Twenty-four hrs after plating, test compounds (solubilized in DMSO) are delivered and incubated with the cells for 24 hrs at 37 degree Celsius. Following the incubation, media with compound is aspirated and the cells are fixed in 4% paraformaldehyde (PFA) containing PBS + 0.2% TX-100. Next, PFA is aspirated, cells are washed two times with PBS plus 0.2% TX-100 and the cells are blocked for 1 hr at room temperature (blocking buffer: LiCOR Blocking Buffer plus 0.2% TX-100). This is followed by aspiration and staining with Alexa-488 conjugated-phospho-rpS6 Ser235/236 antibody for 2 hours at room temperature (Cell Signaling Technology # 4803, 1:50 dilution in blocking buffer). Cells are washed two times with PBS plus 0.2% TX-100, and stained with 10 uM propidium iodide (PI) for 20-25 minutes for cell number measurement (1:500 dilution of Hoescht staining is also added for IN Cell imaging). The plates are scanned on the Acumen Explorer laser scanning instrument (TTP Labtech) using the 488nm laser for simultaneous excitation of the Alexa-488 and PI. The fluorescence emission from the Alexa-488 conjugated rpS6 phospho-235/236 antibody staining is selected using a […] band pass filter. Fluorescence emission from the PI stain is selected using a 575-640 nm band pass filter. The normalized phospho-S6 staining is calculated as the ratio of the integrated Alexa 488 intensity divided by the integrated PI intensity for the single concentration rapamycin control (7.5 nM) and DMSO columns. […] Inhibition of the pathway is defined based on the normalized phospho-S6 intensity in rapamycin treated cells. […]
With `CCOc1ccc(C2CC(=O)c3c([nH]c(C(=O)OCc4ccccc4)c3C)C2)cc1` (configuration not stated), the “activity change, negative = inhibition” value was -1.88%.

As for `COc1ccc(/C=C/C(=O)Nc2ccc3nc4c(c(Nc5ccc(OC)c(OC)c5)c3c2)CCCC4)cc1`, the Potency was 11.3 µM (active). Turning to `O=C1CC(c2ccccc2)Cc2[nH]c(=O)c(-c3nc(-c4cccc(Cl)c4)cs3)cc21` (configuration not stated), the “activity change, negative = inhibition” value was -4.76%.

As for `Cc1cc(N2CCCCC2)nc2ccc(NC(=O)/C=C/c3ccccc3OC(C)C)cc12`, the “activity change, negative = inhibition” value is -15.8%. On the same count and under the same terms, the same measure for `COc1cc(Nc2nc(-c3ccc(OC)c(OC)c3)nc3ccccc23)cc(OC)c1`: 0.662%. As to `COc1ccccc1Nc1c2c(nc3ccc(NC(=O)c4ccc(N(C)C)cc4)cc13)CCCC2`, the Potency was 5.65 µM (active). The same measure, in the same setting: the value for `CCN(CC)c1cc(C)c2cc(NC(=O)/C=C/c3cc(OC)c(OC)c(OC)c3)ccc2n1` was 22.5 µM (active). The same measure, in the same setting: the value for `COc1ccccc1Nc1c2c(nc3ccc(NC(=O)/C=C/c4cc(OC)c(OC)c(OC)c4)cc13)CCCC2` was 2.52 µM (active). Regarding `O=C1CC(c2ccccc2)Cc2[nH]c(=O)c(-c3nc(-c4ccc(Cl)cc4)cs3)cc21` (configuration not stated), the “activity change, negative = inhibition” value was -11.7%. Take `COc1ccc(Nc2c3c(nc4ccc(NC(=O)/C=C/c5cccc(OC)c5OC)cc24)CCCC3)cc1OC`: the Potency is 8.95 µM (active). As for `Cc1c(C(=O)OCCOc2ccccc2)[nH]c2c1C(=O)CC(c1ccccc1Cl)C2` (configuration not stated), the “activity change, negative = inhibition” value was 2.04%. With `COc1ccccc1Nc1c2c(nc3ccc(NC(=O)c4cccc(OC)c4OC)cc13)CCCC2`, the Potency was 17.9 µM (active). For the molecule `CCN1CCN(c2cc(C)c3cc(NC(=O)/C=C/c4ccc(C)cc4)ccc3n2)CC1`, the “activity change, negative = inhibition” value is -0.932%.

Regarding `Cc1cc(N2CCN(C)CC2)nc2ccc(NC(=O)c3ccc(C(C)(C)C)cc3)cc12`, the Potency is 15.9 µM (active). Same read-out and setting: the value for `COc1cc(NC(=O)c2cccc(F)c2)ccc1NC(=O)c1cc2ccccc2o1` was 8.95 µM (active). On to `Cc1cccc(Nc2nc(Nc3cccc(C)c3)nc(N3CCOCC3)n2)c1`, for which the Potency was 20 µM (active).

`CCCOc1ccc(C(=O)Nc2ccc(NC(=O)c3ccccc3)c(Br)c2)cc1`: the Potency is 10 µM (active). Regarding `CCOc1ccc(Nc2nc(Nc3ccc(OCC)cc3)nc(N3CCOCC3)n2)cc1`, the “activity change, negative = inhibition” value is -14%.

For the molecule `C=CCNC1=C2C[C@@H](C)C[C@H](OC)[C@H](O)[C@@H](C)/C=C(\C)[C@H](OC(N)=O)[C@@H](OC)/C=C\C=C(/C)C(=O)NC(=CC1=O)C2=O`, the Potency is 0.252 µM (active). On to `CCN1CCN(c2cc(C)c3cc(NC(=O)c4cc(OC)cc(OC)c4)ccc3n2)CC1`, for which the “activity change, negative = inhibition” value was 0.907%. Consider `CCOc1ccc(/C=C/C(=O)Nc2ccc3nc(N(CC)CC)cc(C)c3c2)cc1OC`, for which the Potency was 10 µM (active). Take `CCN1CCN(c2cc(C)c3cc(NC(=O)c4cccc(Cl)c4)ccc3n2)CC1`: the “activity change, negative = inhibition” value was 2.04%. Consider `CCN1CCN(c2cc(C)c3cc(NC(=O)/C=C/c4ccc(OCCC(C)C)cc4)ccc3n2)CC1`, for which the Potency was 3.18 µM (active).

Take `COc1cc(-c2nc3ncccn3c2Nc2ccc(C)cc2C)ccc1O`: the “activity change, negative = inhibition” value is -17.7%. Take `CCCCc1ccc(C(=O)Nc2ccc3nc(N4CCN(CC)CC4)cc(C)c3c2)cc1`: the Potency is 8.95 µM (active).

Consider `CCCOc1ccc(C(=O)Nc2ccc(NC(=O)c3ccccc3)c(C)c2)cc1`, for which the Potency is 6.34 µM (active).

For `COc1ccc(OC)c(C2CC(=O)c3c([nH]c(C(=O)OCc4ccc(C)cc4)c3C)C2)c1` (configuration not stated), the “activity change, negative = inhibition” value was 0.434%.
